According to PubChem BioAssay (Tox21):
Values without a mark were called inactive. Results filed as inconclusive are left out. Entries that show only a call come without a potency. The source made the active and inactive calls. Unless noted, calls come from the whole dose curve.

Assays:
[1] = Nuclear factor erythroid 2-related factor 2/antioxidant responsive element (Nrf2/ARE) small molecule agonists: qHTS cell viability counter screen in human keratinocytes (AID 1919968; active = well fitted curve in the direction sought with a large enough effect in the repeat runs; an effect the other way counts as inactive or inconclusive; note: nearly all actives have a fitted effect of over 55% in size)
Method in brief: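 Cytotoxicity was multiplexed with the Nrf2/ARE luciferase assay in the same wells. Stably transfected HaCaT keratinocytes were treated with test compounds for 23 h at 37 C. Cell viability was then measured by CellTiter-Fluor fluorescence.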

[2] = Nuclear factor erythroid 2-related factor 2/antioxidant responsive element (Nrf2/ARE) small molecule agonists: luciferase reporter gene qHTS assay in human keratinocytes (AID 1919969); note: nearly all actives have a fitted effect of over 35% in size; note: potency is the fitted concentration of half-maximal effect
[3] = molecular target: Gonadotropin-releasing hormone receptor (Homo sapiens) (UniProt P30968); experiment: Human gonadotropin-releasing hormone receptor (GnRHR) small molecule agonists, calcium flux assay in GnRHR-HEK293 cells (AID 1920063); note: nearly all actives have a fitted effect of over 35% in size
Method in brief: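 Agonist activity was measured as intracellular calcium flux in HEK293 cells engineered to stably express human GnRHR. After dye loading for 1 hour at 37 C, compounds in DMSO were added and fluorescence was followed for 3 minutes.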

[4] = molecular target: KiSS-1 receptor (Homo sapiens) (UniProt Q969F8); experiment: Human kisspeptin (KISS1R) small molecule agonists, calcium flux assay in KISS1R-HEK293 cells (AID 1920064; active = well fitted curve in the direction sought with a large enough effect in the repeat runs; an effect the other way counts as inactive or inconclusive)
Method in brief: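 Agonist activity is monitored as intracellular calcium rise in engineered HEK293 cells carrying human KISS1R. Cells are dye-loaded for 1 h at 37 C before compound addition, and fluorescence is recorded for 3 min.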

[5] = G protein-coupled receptor (GPCR) small molecule agonists, calcium flux assay: HEK293 wild type cell line counter screen (AID 1920065)
Method in brief: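 Seed cells, incubate 18 h (37 C, 5% CO2); add calcium dye, 1 h at 37 C; pin-transfer compounds, ATP control or DMSO; read fluorescence 480/540 nm each second for 3 min.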

[6] = p53 small molecule agonists, cell-based qHTS assay with human liver microsomes (AID 1963577);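 note: p53 response element beta-lactamase reporter cells with liver microsomes plus NADPH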
Method in brief: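 In this qHTS, p53 response-element beta-lactamase cells receive test compound together with a microsome/NADPH activating system (0.5 mg/mL final each) and are incubated 16 h at 37 C before LiveBLAzer fluorescence detection.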

[7] = p53 small molecule agonists, cell-based qHTS assay: qHTS cell viability counter screen (AID 1963581); note: nearly all actives have a fitted effect of over 45% in size; note: potency is the fitted concentration of half-maximal effect
Method in brief: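 Viability was counter-screened in parallel with the p53 agonist reporter by measuring intracellular ATP luminescence in the same HCT-116 p53RE-bla wells after 16 h compound treatment at 37 C.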

[8] = p53 small molecule agonists, cell-based qHTS assay (AID 1963582; active = well fitted activation curve with a large enough effect in the signal ratio in the repeat runs, not every such curve was filed as active; the % refers to the signal ratio)
Method in brief: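 Cells carrying a p53-responsive bla reporter are treated with test compounds for 16 h at 37 C; beta-lactamase activity is then detected with LiveBLAzer B/G FRET substrate after 2 h at room temperature.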

[9] = molecular target: 5-hydroxytryptamine receptor 2A (Homo sapiens) (UniProt P28223); experiment: 5-hydroxytryptamine receptor 2A (HTR2A) small molecule antagonists, cell-based qHTS assay (AID 1963586); note: nearly all actives have a fitted effect of over 45% in size
Method in brief: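 CHO cells stably expressing human HTR2A were plated for 18 h at 37 C, then loaded with calcium dye for 1 h. Compounds were preincubated 5 min at room temperature before DOI (4 nM solution) was added. Kinetic fluorescence was read for 3 min.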

[10] = molecular target: 5-hydroxytryptamine receptor 2A (Homo sapiens) (UniProt P28223); experiment: 5-hydroxytryptamine receptor 2A (HTR2A) small molecule agonists, cell-based qHTS assay (AID 1963587); note: nearly all actives have a fitted effect of over 30% in size
Method in brief: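 HTR2A-CHO cells, plated 18 h at 37 C/5% CO2, dye-loaded 1 h at 37 C; compounds in DMSO added by pin tool (agonist mode). Intracellular calcium flux read as kinetic fluorescence on FDSS over 2 min at 1 s intervals.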

[11] = molecular target: Muscarinic acetylcholine receptor M1 (Homo sapiens) (UniProt P11229); experiment: Cholinergic receptor muscarinic 1 (CHRM1) small molecule antagonists, cell-based qHTS assay (AID 1963588); note: nearly all actives have a fitted effect of over 40% in size
Method in brief: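 Compounds were tested at 15 concentrations in three independent runs. Dye-loaded CHRM1-CHO cells were exposed 5 min at room temperature before stimulation by acetylcholine added at 50nM. Intracellular calcium was read kinetically on FDSS for 3 min.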

[12] = molecular target: Muscarinic acetylcholine receptor M1 (Homo sapiens) (UniProt P11229); experiment: Cholinergic receptor muscarinic 1 (CHRM1) small molecule agonists, cell-based qHTS assay (AID 1963589); note: nearly all actives have a fitted effect of over 35% in size
Method in brief: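 Cells were plated and incubated 18 h at 37 C/5% CO2, loaded with calcium dye for 1 h at 37 C, then treated with compounds in DMSO. Fluorescence was recorded kinetically at 1 sec intervals.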

[13] = cAMP Responsive Elements (CRE) small molecule agonists, cell-based qHTS assay (AID 1963590)
Method in brief: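 Cells carrying a CRE-driven beta-lactamase reporter (HEK 293T) are seeded, incubated overnight (18 h), and treated with test compounds for 3 h at 37 C; reporter activity is then detected with a FRET substrate after 2 h at room temperature.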

[14] = cAMP Responsive Elements (CRE) small molecule antagonists, cell-based qHTS assay (AID 1963591; active = well fitted inhibition curve with a large enough effect in the signal ratio in the repeat runs, not every such curve was filed as active; the % refers to the signal ratio)
Method in brief: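 Cells (CRE-bla HEK 293T, DMEM with 10% dialyzed FBS and 25 mM HEPES) are seeded and incubated 18 h. Compounds are added with NKH477 agonist at 0.25 uM final for 3 h, then FRET substrate for 2 h.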

[15] = molecular target: Beta-2 adrenergic receptor (Homo sapiens) (UniProt P07550); experiment: Adrenergic beta2 receptor (ADRB2) small molecule antagonists, cell-based qHTS assay (AID 1963592); note: series mostly up to about 92 µM; nearly all actives have a fitted effect of over 50% in size
Method in brief: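 Assay format: CHO-ADRB2 cells, 18-20hr seeding at 37C/5% CO2, then compound plus 1nM isoproterenol agonist mix for 0.5hr RT. Homogeneous time-resolved fluorescence cAMP detection after 1hr, expressed as 665/615 nm ratio.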

[16] = molecular target: D(2) dopamine receptor (Homo sapiens) (UniProt P14416); experiment: Dopamine D2 receptor (DRD2) small molecule agonists, cell-based qHTS assay (AID 1963594); note: nearly all actives have a fitted effect of over 35% in size
Method in brief: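 HEK293 cells stably expressing DRD2 were cultured 24 h at 37 C, then given Ro20-1724 (0.1 mM final) and compounds for 10 min at room temperature. NKH477 (200nM) was then added for 30 min. cAMP was read by HTRF.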

[17] = molecular target: D(2) dopamine receptor (Homo sapiens) (UniProt P14416); experiment: Dopamine D2 receptor (DRD2) small molecule antagonists, cell-based qHTS assay (AID 1963595; active = well fitted inhibition curve with a large enough effect in the signal ratio in the repeat runs, with a control signal flat; the % refers to the signal ratio)
Method in brief: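 Antagonist mode in DRD2-HEK293 cells: after compound addition with 0.1 mM Ro20-1724, cells received quinpirole (12 nM) and NKH477 (200 nM) for 30 min at room temperature; HTRF cAMP read after 1 h detection.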

[18] = molecular target: Beta-2 adrenergic receptor (Homo sapiens) (UniProt P07550); experiment: Adrenergic beta2 receptor (ADRB2) small molecule agonists, cell-based qHTS assay (AID 1963593);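 note: CHO cells stably overexpressing human ADRB2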
Method in brief: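 CHO cells stably over-expressing ADRB2 were plated overnight at 37C, then dosed with compounds plus a stimulation mix containing 100uM IBMX and 25uM Ro-20-1724 for 0.5hr at room temperature. cAMP was measured by HTRF competition, 1hr.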

[19] = p53 small molecule agonists, cell-based qHTS assay with human liver microsomes: qHTS cell viability counter screen (AID 1963579); note: nearly all actives have a fitted effect of over 45% in size; note: potency is the fitted concentration of half-maximal effect
Method in brief: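 Metabolically activated exposure: compounds, human liver microsomes and NADPH (0.5 mg/mL final apiece) were added to p53RE-bla cells seeded 5 h earlier, left 16 h at 37 C, and then assessed for viability by CellTiter-Glo luminescence.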

[20] = p53 small molecule agonists, cell-based qHTS assay with rat liver microsomes: qHTS cell viability counter screen (AID 1963580); note: nearly all actives have a fitted effect of over 45% in size; note: potency is the fitted concentration of half-maximal effect
Method in brief: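 Counter screen for cytotoxicity under metabolic activation: rat liver microsomes and NADPH, 0.5 mg/mL final each, added with compounds to p53RE-bla HCT-116 cells; 16 h at 37 C, then ATP luminescence read.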

Sequence of KiSS-1 receptor (Homo sapiens) (Q969F8 whole entry, looked up): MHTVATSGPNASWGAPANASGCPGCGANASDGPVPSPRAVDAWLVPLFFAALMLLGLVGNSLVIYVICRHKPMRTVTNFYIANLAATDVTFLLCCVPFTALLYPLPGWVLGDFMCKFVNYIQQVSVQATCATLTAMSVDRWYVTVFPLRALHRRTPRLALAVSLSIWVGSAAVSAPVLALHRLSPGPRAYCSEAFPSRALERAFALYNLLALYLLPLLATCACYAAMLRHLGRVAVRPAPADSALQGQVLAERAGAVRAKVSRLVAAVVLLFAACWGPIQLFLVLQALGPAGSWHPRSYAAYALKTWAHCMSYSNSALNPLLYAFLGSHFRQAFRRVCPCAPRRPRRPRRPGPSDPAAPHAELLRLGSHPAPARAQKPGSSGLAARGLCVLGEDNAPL
Sequence of Muscarinic acetylcholine receptor M1 (Homo sapiens) (P11229 whole entry, looked up): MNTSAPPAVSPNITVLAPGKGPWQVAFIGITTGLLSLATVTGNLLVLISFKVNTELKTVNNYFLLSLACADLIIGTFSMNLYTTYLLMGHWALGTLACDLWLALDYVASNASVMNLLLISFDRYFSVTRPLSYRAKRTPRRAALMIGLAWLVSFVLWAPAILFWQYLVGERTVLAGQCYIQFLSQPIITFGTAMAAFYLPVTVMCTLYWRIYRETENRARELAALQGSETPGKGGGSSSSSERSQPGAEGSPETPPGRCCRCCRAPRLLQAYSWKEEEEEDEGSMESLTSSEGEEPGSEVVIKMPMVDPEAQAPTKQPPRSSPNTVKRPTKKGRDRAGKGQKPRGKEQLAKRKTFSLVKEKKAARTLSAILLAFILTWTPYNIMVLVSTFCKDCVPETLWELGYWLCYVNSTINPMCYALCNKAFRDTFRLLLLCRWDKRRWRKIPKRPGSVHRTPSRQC
Sequence of Gonadotropin-releasing hormone receptor (Homo sapiens) (P30968 whole entry, looked up): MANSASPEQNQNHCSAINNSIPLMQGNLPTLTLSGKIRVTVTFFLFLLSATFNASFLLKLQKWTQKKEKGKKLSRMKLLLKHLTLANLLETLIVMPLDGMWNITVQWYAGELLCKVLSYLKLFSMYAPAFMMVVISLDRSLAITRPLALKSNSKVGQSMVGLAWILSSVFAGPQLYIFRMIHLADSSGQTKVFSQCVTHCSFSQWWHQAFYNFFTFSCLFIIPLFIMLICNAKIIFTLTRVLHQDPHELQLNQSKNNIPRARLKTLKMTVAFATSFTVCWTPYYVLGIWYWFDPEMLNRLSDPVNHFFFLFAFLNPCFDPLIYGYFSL
Sequence of 5-hydroxytryptamine receptor 2A (Homo sapiens) (P28223 whole entry, looked up): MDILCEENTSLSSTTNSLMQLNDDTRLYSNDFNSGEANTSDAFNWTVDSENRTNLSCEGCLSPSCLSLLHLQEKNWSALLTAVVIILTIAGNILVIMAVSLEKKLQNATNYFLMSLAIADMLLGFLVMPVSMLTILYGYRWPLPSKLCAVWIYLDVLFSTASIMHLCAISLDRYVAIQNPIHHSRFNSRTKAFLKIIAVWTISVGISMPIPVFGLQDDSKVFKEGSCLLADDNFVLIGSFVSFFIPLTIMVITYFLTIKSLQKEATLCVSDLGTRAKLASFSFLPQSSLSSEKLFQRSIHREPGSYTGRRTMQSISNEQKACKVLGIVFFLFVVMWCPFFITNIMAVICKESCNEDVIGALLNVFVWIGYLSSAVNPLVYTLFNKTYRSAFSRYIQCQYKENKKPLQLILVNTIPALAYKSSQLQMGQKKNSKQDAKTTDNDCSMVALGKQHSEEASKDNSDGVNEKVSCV
Sequence of D(2) dopamine receptor (Homo sapiens) (P14416 whole entry, looked up): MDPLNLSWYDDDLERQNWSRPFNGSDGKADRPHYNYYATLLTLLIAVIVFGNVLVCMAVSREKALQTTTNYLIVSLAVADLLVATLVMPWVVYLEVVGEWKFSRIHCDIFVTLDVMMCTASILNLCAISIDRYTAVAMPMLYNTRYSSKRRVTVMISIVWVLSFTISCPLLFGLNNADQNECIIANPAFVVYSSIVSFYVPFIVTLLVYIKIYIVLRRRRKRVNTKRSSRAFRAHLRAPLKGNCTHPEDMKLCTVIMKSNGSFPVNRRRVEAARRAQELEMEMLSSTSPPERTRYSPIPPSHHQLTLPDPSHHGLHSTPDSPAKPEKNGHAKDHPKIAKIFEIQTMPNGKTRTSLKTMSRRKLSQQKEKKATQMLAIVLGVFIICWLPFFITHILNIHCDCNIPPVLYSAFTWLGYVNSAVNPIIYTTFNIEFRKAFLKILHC
Sequence of Beta-2 adrenergic receptor (Homo sapiens) (P07550 whole entry, looked up): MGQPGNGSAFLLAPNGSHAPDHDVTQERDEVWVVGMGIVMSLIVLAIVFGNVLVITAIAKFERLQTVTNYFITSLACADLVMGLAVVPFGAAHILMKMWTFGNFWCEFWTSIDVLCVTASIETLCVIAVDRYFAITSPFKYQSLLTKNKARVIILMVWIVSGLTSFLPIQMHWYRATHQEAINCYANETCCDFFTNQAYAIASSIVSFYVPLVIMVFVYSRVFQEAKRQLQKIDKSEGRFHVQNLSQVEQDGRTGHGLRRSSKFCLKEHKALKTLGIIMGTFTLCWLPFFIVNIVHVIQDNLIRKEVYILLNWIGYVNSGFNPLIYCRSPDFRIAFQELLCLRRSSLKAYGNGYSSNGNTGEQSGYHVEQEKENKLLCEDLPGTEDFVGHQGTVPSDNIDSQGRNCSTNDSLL

Compound	Potency [1]	Potency [2]	Potency [3]	Potency [4]	Potency [5]	Potency [6]	Potency [7]	Potency [8]	Potency [9]	Potency [10]	Potency [11]	Potency [12]	Potency [13]	Potency [14]	Potency [15]	Potency [16]	Potency [17]	Potency [18]	Potency [19]	Potency [20]
CCCOC(=O)C(C)O (stereo not given)	inactive	inactive	inactive	inactive	inactive	inactive	inactive	inactive	inactive	inactive	inactive	inactive	inactive	inactive	inactive	inactive	inactive			
CCCc1ccc(N)cc1	inactive	inactive	inactive	inactive	inactive	inactive	inactive	inactive	inactive		inactive	inactive	inactive	inactive	inactive	inactive	inactive	inactive		
C=CC(=O)OCCCCCC	inactive	inactive	inactive	inactive	inactive	inactive	0.363 µM (active)	inactive	inactive	inactive	inactive	inactive	inactive	inactive	inactive	inactive	inactive	inactive	inactive	inactive
CSc1cnccn1	inactive	inactive	inactive	inactive	inactive	inactive	inactive	inactive	inactive	inactive	inactive	inactive		inactive	inactive	inactive	inactive			inactive
CC(O)C(CO)C(C)O (stereo not given)	inactive	inactive	inactive	inactive	inactive	inactive	inactive	inactive	inactive	inactive		inactive	inactive	inactive	inactive	inactive	inactive	inactive		inactive
CC1CC(=O)CC(C)(C)C1 (stereo not given)	inactive	inactive	inactive	inactive	inactive	inactive	inactive	inactive		inactive	inactive			inactive	inactive		inactive	inactive		inactive
CN(C(=O)c1c(O)c2ccccc2n(C)c1=O)c1ccccc1	inactive	inactive	inactive	inactive	inactive	inactive	inactive	inactive	inactive	inactive	inactive	inactive	inactive	inactive	inactive	inactive	inactive	inactive	inactive	inactive
CCCCCCCCCCCCCCC(=O)NC(CO)CCCCCCCCCCCCCC (stereo not given)	inactive	inactive	inactive	inactive	inactive	inactive	inactive	inactive	inactive	inactive	inactive	inactive	inactive	inactive	inactive	inactive	inactive	inactive	inactive	inactive
c1ccc2c(c1)CCC2	inactive	13.7 µM (active)	inactive	inactive	inactive	inactive	inactive	inactive		inactive		inactive	inactive	inactive	inactive	inactive	inactive	inactive		inactive
Oc1ccc(Sc2ccc(O)cc2)cc1	inactive	57.2 µM (active)	inactive	inactive	inactive	inactive	inactive	inactive	inactive	inactive	inactive	inactive	inactive	inactive	inactive	inactive	inactive		inactive	inactive
C#CC(O)CCC (stereo not given)	inactive	inactive	inactive	inactive	inactive	inactive	inactive	inactive	inactive	inactive	inactive	inactive	inactive	inactive		inactive	inactive		inactive	inactive
N#CCc1cccc(C(F)(F)F)c1	inactive	68.6 µM (active)	inactive	inactive	inactive	inactive	inactive	inactive	inactive	inactive		inactive	inactive	inactive	inactive	inactive		inactive	40.8 µM (active)	45.8 µM (active)
CN(C)CCCNCCCN	inactive	inactive	inactive	inactive	inactive	inactive	inactive	inactive	inactive	inactive	inactive	inactive	inactive	inactive	inactive	inactive	inactive		inactive	inactive
CCC(=O)CC	inactive	inactive	inactive	inactive	inactive	inactive	inactive	inactive	inactive	inactive	inactive	inactive			inactive	inactive	inactive	inactive		inactive
CCCCOC(=O)C(C)OC(=O)CCC (stereo not given)	inactive	inactive	inactive	inactive	inactive	inactive	inactive	inactive	inactive	inactive	inactive		inactive	inactive		inactive	inactive	inactive	inactive	inactive
